Active and inactive are the calls of the source. Unless noted, no rule for the calls is given here.
Columns and labels:
[1] = HepG2 liver cancer cell viability effects, profiling panel, resazurin fluorescence, 24 h, PK04 Diversity Set (AID 1172); settings: higher = more signal
[2] = basal S. cerevisiae growth modulation, no modifier, primary screen, OD600, strain BY4716, 24 h, basal condition (AID 1173); settings: OD600, 24 h, higher = more signal, called active from +8 up or from −8 down
[3] = MM1S myeloma cell viability, profiling panel, resazurin fluorescence, basal, 24 h, PK04 Diversity Set (AID 1174); settings: higher = more signal, called active from +8 up or from −8 down;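 also: MM1S multiple myeloma cell line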
[4] = molecular target: Dihydroorotate dehydrogenase (quinone), mitochondrial (Plasmodium falciparum (isolate 3D7)) (UniProt Q08210); assay: PfDHODH enzyme inhibitors, primary screen, biochemical, C-terminal His tag, absorbance 600 nm (AID 1175); settings: DCIP absorbance 600 nm, higher = more signal, called active from +8 up or from −8 down;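 also: recombinant parasite enzyme with a five histidine tag at its C terminus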
[5] = P. aeruginosa biofilm formation inhibitors, primary screen, strain PAO1, LB-PBS medium, absorbance 600 nm (AID 1176); settings: P. aeruginosa PAO1 growth/biofilm, A600, 12 h; higher = more signal
[6] = S. cerevisiae RM11-1a growth modifiers, primary screen, strain RM11-1a, OD600, basal, 24 h (AID 1177); settings: OD600, 24 h, higher = more signal, called active from +8 up or from −8 down;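 also: cultures grown under basal conditions with no added stressor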
[7] = E. coli acrAB mutant growth effects, primary screen, E. coli filamentation inducers, strain DRC39, OD650, 24 h (AID 1178); settings: higher = more signal, called active from +8 up or from −8 down;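 also: growth measured as culture turbidity by optical density at 650 nm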
[8] = E. coli acrAB mutant growth effects, primary screen, E. coli filamentation inducers, strain DRC39, OD650, 48 h (AID 1179);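 also: screen aims at cell division blockers that make cells filament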; settings: E. coli DRC39 delta-acrAB growth, higher = more signal, called active from +8 up or from −8 down
[9] = RPMI8226 myeloma cell viability, profiling panel, resazurin fluorescence, basal, 24 h, PK04 Diversity Set (AID 1180); settings: higher = more signal;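 also: RPMI8826 multiple myeloma cell line at 5000 cells per well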
[10] = molecular target: E3 ubiquitin-protein ligase XIAP (Homo sapiens) (UniProt P98170); assay: XIAP binders, primary screen, biophysical, small-molecule microarray, fluorescence 635 nm (AID 1181); settings: small-molecule microarray binding, higher = more signal;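 also: score merges 667 nm emission and signal to noise over triplicate slides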
[11] = system: XIP peptide (Xip251-270) binding; assay: small-molecule binders of XIP peptide, primary screen, biochemical, small-molecule microarray, fluorescence 635/667 nm, 0.1 µg/mL protein (AID 1182); settings: fluorescent protein binding, 635 nm, higher = more signal, called active from +8 up or from −8 down
XIP peptide (Xip251-270) = assay: small-molecule binders of XIP peptide, primary screen, biochemical, small-molecule microarray, fluorescence 635/667 nm, 0.5 µg/mL protein (AID 1183); settings: small-molecule microarray binding, fluorescence 635 nm; higher = more signal
[12] = Plasmodium falciparum growth inhibition, primary screen, strain 3D7, DAPI fluorescence, 100 nL (AID 1184);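 also: parasites grown inside human red blood cells in medium with human serum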; settings: P. falciparum 3D7 growth, 3 d, higher = more signal
[13] = molecular target: Homeobox protein Hox-A13 (Mus musculus) (UniProt Q62424); assay: inhibitors of HoxA13-DNA binding, primary screen, biochemical, fluorescence polarization, labeled oligonucleotide (AID 1185); settings: 15 min, higher = more signal, called active from +8 up or from −8 down
[14] = inhibitors of hydroxyurea-induced Chk1 phosphorylation, primary screen, imaging, HeLa, phospho-Chk1 antibody, percent positive cells (AID 1186); settings: hydroxyurea-induced phospho-Chk1 immunofluorescence imaging, higher = more signal
[15] = inhibitors of hydroxyurea-induced Chk1 phosphorylation, primary screen, imaging, HeLa, phospho-Chk1 nuclear intensity (AID 1187); settings: hydroxyurea-induced phospho-Chk1 immunofluorescence imaging, higher = more signal

Chain of Homeobox protein Hox-A13 (Mus musculus) (Q62424 whole entry, looked up): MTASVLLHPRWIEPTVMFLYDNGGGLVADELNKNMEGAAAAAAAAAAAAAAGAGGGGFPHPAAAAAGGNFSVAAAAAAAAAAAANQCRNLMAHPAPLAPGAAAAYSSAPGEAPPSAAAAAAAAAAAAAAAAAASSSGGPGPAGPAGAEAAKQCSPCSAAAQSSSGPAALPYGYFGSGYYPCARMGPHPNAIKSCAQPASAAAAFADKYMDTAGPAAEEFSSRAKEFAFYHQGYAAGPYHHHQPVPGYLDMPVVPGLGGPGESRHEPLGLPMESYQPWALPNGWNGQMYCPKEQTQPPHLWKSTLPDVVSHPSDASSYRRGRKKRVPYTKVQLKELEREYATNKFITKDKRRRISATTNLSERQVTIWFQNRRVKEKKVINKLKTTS
Chain of E3 ubiquitin-protein ligase XIAP (Homo sapiens) (P98170 whole entry, looked up): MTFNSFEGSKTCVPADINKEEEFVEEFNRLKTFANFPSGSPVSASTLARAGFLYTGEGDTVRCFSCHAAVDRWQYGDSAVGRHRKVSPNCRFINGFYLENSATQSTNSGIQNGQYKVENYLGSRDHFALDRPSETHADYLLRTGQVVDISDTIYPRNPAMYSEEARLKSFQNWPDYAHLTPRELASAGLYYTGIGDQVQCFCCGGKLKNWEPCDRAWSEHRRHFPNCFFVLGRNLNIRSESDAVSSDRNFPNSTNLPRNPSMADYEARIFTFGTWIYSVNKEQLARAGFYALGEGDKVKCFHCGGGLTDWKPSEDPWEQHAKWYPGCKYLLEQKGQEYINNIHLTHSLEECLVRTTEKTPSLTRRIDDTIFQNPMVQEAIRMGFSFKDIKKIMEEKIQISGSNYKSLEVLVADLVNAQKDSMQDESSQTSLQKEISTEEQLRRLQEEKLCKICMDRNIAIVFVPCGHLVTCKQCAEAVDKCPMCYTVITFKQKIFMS
Chain of Dihydroorotate dehydrogenase (quinone), mitochondrial (Plasmodium falciparum (isolate 3D7)) (Q08210 whole entry, looked up): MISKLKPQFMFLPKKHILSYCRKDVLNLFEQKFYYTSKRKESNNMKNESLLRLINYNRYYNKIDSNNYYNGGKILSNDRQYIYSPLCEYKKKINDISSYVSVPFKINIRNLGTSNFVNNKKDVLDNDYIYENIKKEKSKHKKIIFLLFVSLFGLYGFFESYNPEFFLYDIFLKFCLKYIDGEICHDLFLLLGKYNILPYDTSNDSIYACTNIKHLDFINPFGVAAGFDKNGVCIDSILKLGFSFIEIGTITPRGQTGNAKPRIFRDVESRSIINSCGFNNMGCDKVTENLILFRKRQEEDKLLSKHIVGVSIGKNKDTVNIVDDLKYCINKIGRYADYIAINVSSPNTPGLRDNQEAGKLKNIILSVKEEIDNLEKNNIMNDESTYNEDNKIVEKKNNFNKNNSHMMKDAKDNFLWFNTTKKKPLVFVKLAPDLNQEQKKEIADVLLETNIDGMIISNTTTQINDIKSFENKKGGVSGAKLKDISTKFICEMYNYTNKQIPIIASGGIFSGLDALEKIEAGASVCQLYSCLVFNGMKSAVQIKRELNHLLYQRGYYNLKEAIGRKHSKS

| SMILES | z-score [1] | z-score [2] | z-score [3] | composite z-score [4] | z-score [5] | z-score [6] | z-score [7] | z-score [8] | z-score [9] | composite z-score [10] | composite z-score [11] | composite z-score (XIP peptide (Xip251-270)) | z-score [12] | z-score [13] | z-score [14] | z-score [15] |
| --- | --- | --- | --- | --- | --- | --- | --- | --- | --- | --- | --- | --- | --- | --- | --- | --- |
| O=C(NCc1ccccc1)[C@@]1(Cc2ccccc2)COC(c2ccc(OCCCO)cc2)=N1 | -2.41 | 0.0178 (inactive) | -6.53 (inactive) | 1.1 (inactive) | 0.162 (inactive) | 3.65 (inactive) | 0.11 (inactive) | -0.762 (inactive) | -5.69 | -0.217 | 0.489 (inactive) | 0.75 | -2.15 | -4.9 (inactive) | -0.583 (inactive) | -0.649 (inactive) |
| Cc1ccc(S(=O)(=O)N2[C@@H](c3ccccc3)C(C(=O)O)=CC[C@H]2c2ccccc2)cc1 | -1.18 | 0.131 (inactive) | -2.14 (inactive) | 1.03 (inactive) | -0.0727 (inactive) | 0.256 (inactive) | -0.992 (inactive) | -1.25 (inactive) | -1.8 | 0.261 | -0.141 (inactive) | 0.0514 | -1.02 | -3.76 (inactive) | -0.354 (inactive) | -0.449 (inactive) |
| CCc1cccc(NC(=O)O[C@H]2[C@H](OC(=O)Nc3ccccc3)[C@@H](OC(=O)Nc3ccccc3)[C@@H](OC)O[C@@H]2CO)c1 | -2.9 | 0.28 (inactive) | -5.58 (inactive) | 0.189 (inactive) | 0.497 (inactive) | 2.4 (inactive) | 1.47 (inactive) | 0.711 (inactive) | -4.86 | 0.0153 | 0.652 (inactive) | 0.886 | -2.16 | -5.07 (inactive) | -0.235 (inactive) | -0.0949 (inactive) |
| CC1=C([C@H](O)CCc2ccccc2)[C@H](CO)[C@@H]2C(=O)N(Cc3ccccc3)C(=O)[C@@H]2C1 | 0.325 | -3.02 (inactive) | 0.169 (inactive) | -1.68 (inactive) | 0.0694 (inactive) | 0.0743 (inactive) | 1.6 (inactive) | 0.204 (inactive) | 0.308 | 0.201 | -0.241 (inactive) | -0.0644 | -0.793 | -4.92 (inactive) | -0.698 (inactive) | -0.835 (inactive) |
